Results from PubChem BioAssay AID1053173 (Broad Institute, 2014).
The campaign covered roughly 1,500 compounds. About 390 (26%) were called active. The rule behind the calls is not given here. Only a sample is shown. Measured potencies and affinities stand elsewhere.

The compounds below were run against Histone-lysine N-methyltransferase NSD2 (Homo sapiens) (UniProt O96028) (assay: NSD2 methyltransferase inhibitors, dose response, biochemical, AlphaScreen, cherry-picked samples (AID 1053173;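 note: 0% = neutral control wells and -100% = positive control wells on each plate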)). Conditions: NSD2 H4 peptide methylation, 120 min; series mostly up to 10 µM; activity change, negative = inhibition: at the top concentration.
Histone-lysine N-methyltransferase NSD2 (Homo sapiens), sequence (O96028 whole entry, looked up): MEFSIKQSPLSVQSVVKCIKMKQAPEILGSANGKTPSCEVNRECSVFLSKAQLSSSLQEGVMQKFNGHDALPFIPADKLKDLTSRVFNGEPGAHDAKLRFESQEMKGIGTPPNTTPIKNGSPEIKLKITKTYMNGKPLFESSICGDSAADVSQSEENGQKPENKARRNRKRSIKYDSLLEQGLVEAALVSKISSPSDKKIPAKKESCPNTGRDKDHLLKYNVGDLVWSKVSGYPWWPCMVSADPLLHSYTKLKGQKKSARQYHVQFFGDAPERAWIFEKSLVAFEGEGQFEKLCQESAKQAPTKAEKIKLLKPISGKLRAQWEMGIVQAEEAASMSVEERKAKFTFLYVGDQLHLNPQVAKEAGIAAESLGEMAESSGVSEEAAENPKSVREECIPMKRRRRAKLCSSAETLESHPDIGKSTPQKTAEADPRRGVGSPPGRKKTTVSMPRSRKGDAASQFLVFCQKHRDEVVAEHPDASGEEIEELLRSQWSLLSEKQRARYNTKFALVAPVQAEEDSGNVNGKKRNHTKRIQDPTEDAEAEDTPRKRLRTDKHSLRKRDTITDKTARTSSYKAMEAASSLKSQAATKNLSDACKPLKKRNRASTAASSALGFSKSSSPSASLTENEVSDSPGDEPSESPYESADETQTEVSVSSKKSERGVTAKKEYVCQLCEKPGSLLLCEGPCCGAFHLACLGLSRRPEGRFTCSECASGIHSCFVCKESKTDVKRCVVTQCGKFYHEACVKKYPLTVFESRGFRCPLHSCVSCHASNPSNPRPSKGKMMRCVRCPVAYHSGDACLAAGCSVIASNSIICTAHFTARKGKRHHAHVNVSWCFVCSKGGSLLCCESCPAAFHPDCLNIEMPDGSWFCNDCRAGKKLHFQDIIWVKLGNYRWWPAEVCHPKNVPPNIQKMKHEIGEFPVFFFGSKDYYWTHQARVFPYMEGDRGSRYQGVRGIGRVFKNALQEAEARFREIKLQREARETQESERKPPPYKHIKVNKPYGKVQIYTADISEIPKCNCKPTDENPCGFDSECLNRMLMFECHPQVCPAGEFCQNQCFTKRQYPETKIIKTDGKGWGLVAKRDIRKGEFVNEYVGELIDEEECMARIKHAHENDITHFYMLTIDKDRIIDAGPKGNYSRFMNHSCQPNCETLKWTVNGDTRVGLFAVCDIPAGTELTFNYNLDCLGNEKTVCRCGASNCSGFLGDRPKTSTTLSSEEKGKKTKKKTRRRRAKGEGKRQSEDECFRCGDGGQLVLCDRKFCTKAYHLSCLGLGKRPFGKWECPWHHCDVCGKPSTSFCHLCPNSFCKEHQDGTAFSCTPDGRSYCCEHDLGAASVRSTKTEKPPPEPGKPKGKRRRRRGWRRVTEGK

Activity change, negative = inhibition, inactive:
Cc1cccc2c(N=NC(=O)c3ccc(NS(=O)(=O)c4cccs4)cc3)c(O)[nH]c12 -5.5%
Cc1cc(S(=O)(=O)NCc2cccnc2)ccc1F -2.37%
O=C(COc1ncnc2c(Cl)cc(Cl)cc12)N1CCCCC1 -0.554%
Cn1ncc2c(Nc3cccc4ccccc34)ncnc21 2.95%
O=C(NCCN1CCOCC1)NC1(C(F)(F)F)Oc2ccccc2O1 -0.91%
CCCCc1ccc(NC(=O)CSc2nc(=O)n(CCN(CC)CC)c3c2CCCC3)cc1 -5.12%
Cc1cc(SCC(=O)Nc2cccnc2Cl)nc2ccccc12 0.285%
COc1ccc(C(=O)Nn2c(SCC(=O)c3ccc(Cl)cc3)nc3ccccc3c2=O)cc1 -2.62%
Cc1ccc(-c2cc(C(=O)N/N=C/c3ccccc3)n[nH]2)o1 -1.55%
Cc1cc(=O)[nH]c(N/N=C/c2c(C)nn(-c3ccccc3Cl)c2Cl)n1 -1.01%
Cc1ccc(O)c(NC(=O)c2cc3nc4c(c(C(F)(F)F)n3n2)CCc2ccccc2-4)c1 -1.53%
O=C(Nc1cc(F)ccc1F)N1CCN(c2ccnc3cc(Cl)ccc23)CC1 -0.162%
COc1ccc(C(=O)C(OC(=O)c2ccc(C)c(NC(C)=O)c2)c2ccccc2)cc1 (stereo not drawn) -3.15%
COCCN(C(=O)CNC(=O)c1ccco1)C(C(=O)NC1CCCC1)c1ccc(OC)cc1 (stereo not drawn) 0.585%
CC1(C)NC(=O)N(CCCOc2ccccc2Br)C1=O -1.93%
CCOc1cc(NC2CS(=O)(=O)CC2O)c(OCC)cc1NC(=O)c1ccccc1 (stereo not drawn) -10.2%
Cc1ccc(N2C(=O)N(CC(=O)Nc3cccc([N+](=O)[O-])c3C)C(=O)C2C)cc1 (stereo not drawn) -2.74%
O=C(CC(=O)Nc1ccc(Cl)cc1)N/N=C\c1cccc(F)c1 7.1%
Cc1ccc(NC(=O)CCn2c(=O)oc3ccccc32)cc1 1.97%
O=C(NNC(=O)c1ccc(NC(=O)C2CC2)cc1)c1ccc(F)cc1 -4.45%
CC1CCN(CCC(=O)Nc2ccccc2)CC1 -1.04%
CNS(=O)(=O)c1cc(NC(=O)CCCNC(=O)c2ccc(Cl)cc2)ccc1C -3.69%
Cc1ccc(NC(=O)CCC(=O)OCC(F)(F)C(F)F)cc1 -4.16%
CC1CCCCC12NC(=O)N(CC(=O)NC(=O)NCc1ccco1)C2=O (stereo not drawn) 5.2%
COc1cccc(CNC(=S)Nc2ccc(Cl)cc2C)c1 2.1%
O=[N+]([O-])c1ccccc1-c1ccc(C(=S)N2CCCC2)o1 -6.85%
Cn1cc(-c2ccccc2C(N)=O)c(=O)c2ccccc21 -1.88%
CC1CCCC(NC(=O)COC(=O)c2c[nH]c(=O)[nH]c2=O)C1C (stereo not drawn) -1.68%
O=C(OCc1cnc(Cl)s1)c1cccs1 -1.1%
Cc1ccc(N2CS(=O)(=O)/C(=C/N(C)C)C2=O)cc1 5.06%
Cn1c(CSCc2ccccc2)nnc1SCC(=O)Nc1nccs1 0.187%
O=C(CC1C(=O)N(c2ccccc2)C(=S)N1c1ccccc1)c1ccc(Br)cc1 (stereo not drawn) -0.56%
CCn1c(O)c(/C=N/n2cnnc2)sc1=S 0.542%
CCOc1ccc(-c2nnc(SCc3nc4ccccc4[nH]3)n2N)cc1 -2.78%
CCOC(=O)C(Oc1ccc2c(-c3ccc(OC)cc3)cc(=O)oc2c1C)c1ccccc1 (stereo not drawn) -0.617%
CCOC(=O)c1c(C#N)c(SCC(=O)Nc2ccc(OC)cc2)nc2c1CN(CC)CC2 -3.26%
COc1ccc(OCCSc2nnc(CCNC(=O)c3ccc(Cl)c(Cl)c3)n2C)cc1 1.83%
COc1cccc(CN2C(=O)C(C)N(C(=O)c3c(F)cccc3F)c3ccccc32)c1 (stereo not drawn) -4.93%
CN1CCN(c2ccc(S(=O)(=O)N3CCOCC3)cc2NC(=O)COc2ccc(F)cc2Cl)CC1 -1.77%
COc1ccc(C2C(C(=O)/C=C/c3ccco3)=C(O)C(=O)N2CCN2CCOCC2)cc1OC (stereo not drawn) 2.35%
COc1ccc(CCNC(=O)Nc2ccc3c(c2)c(=O)n(C)n3CC=C(C)C)cc1OC 1.5%
CCc1nnc(NC(=O)c2ccc3ccccc3n2)s1 -0.466%
CCc1nnc(NC(=O)c2ccc(COc3ccccc3)o2)s1 0.577%
CCC1(c2ccc(F)cc2)NC(=O)N(CC(=O)N(CCC#N)c2ccccc2)C1=O (stereo not drawn) -0.318%
Cc1ccc(S(=O)(=O)N(C)C)cc1NC(=O)/C=C/c1cccs1 1.54%
CC1(C)Cc2sc3c(=O)[nH]c(=S)[nH]c3c2CO1 1.02%
CCOc1ccc(N2CC(C(=O)NCCc3c[nH]c4ccc(OC)cc34)CC2=O)cc1 (stereo not drawn) 0.809%
Cc1ccc(NC(=O)Cn2nnc(C(=O)NCc3ccccc3)c2N)cc1C -0.362%
Cc1cc(C(=O)COC(=O)c2ccc([N+](=O)[O-])o2)c(C)n1CC1CCCO1 (stereo not drawn) -9.09%
COc1ccc(C(c2c(C)[nH]n(-c3ccccc3)c2=O)c2c(C)[nH]n(-c3ccccc3)c2=O)cc1OC -9%
C/C(CC(=O)Nc1ccccn1)=N\NC(=O)C(=O)Nc1cccc(Cl)c1C -0.689%
COCCN(C(=O)CCC(=O)Nc1ccccn1)C(C(=O)NC(C)C)c1ccc(C)cc1 (stereo not drawn) -2.62%
Cc1[nH]n(-c2ccccc2)c(=O)c1C(C[N+](=O)[O-])c1ccc(F)cc1 (stereo not drawn) 1.48%
Cc1ccc(C(C[N+](=O)[O-])c2c(C)[nH]n(-c3ccccc3)c2=O)cc1 (stereo not drawn) -2.59%
CCN(CC)C(=O)COC(=O)C1=NN(c2cc(C)ccc2C)C(=O)CC1 -3.17%
COC(=O)CCCC(=O)NC1CC(C)(C)Cc2c1cnn2-c1ccc(C)cc1 (stereo not drawn) -0.494%
C=CCn1c(SCc2ccc(C#N)cc2)nnc1-c1ccc(C)cc1 -2.38%
C=CCn1c(SCC(=O)N2CCN(c3ccccc3)CC2)nnc1-c1ccco1 -4.63%
Cc1cccc(-c2nnc(SCC(=O)c3ccc(O)cc3O)n2C)c1 0.938%
CN(C)c1cccc2c1c(NC(=O)Nc1ccccc1)nn2C -5.26%
O=C(c1ccc2c(c1)OCO2)C1CCCN(Cc2ccc3cccc(F)c3n2)C1 (stereo not drawn) -1.24%
CCNc1ccccc(C(=O)/C=C/c2ccc3c(c2)OCO3)c1=O -2.99%
CC(Cc1c[nH]c2ccccc12)C(=O)NCc1ccco1 (stereo not drawn) -7.92%
CCOC(=O)N1CCN(C2=Nc3cccc4cccc2c34)CC1 0.355%
CSc1ncccc1C(=O)Nc1nc2c(C)cccc2s1 4.37%
Nc1ncnc(NCc2ccccc2)c1[N+](=O)[O-] 0.484%
COc1ccc(COc2ncnc3ccc(Br)cc23)cc1F 1.25%
COc1ccc(CCNC(=O)C2CCN(C(=O)c3ccccc3C)CC2)cc1 0.092%
Cc1cccc(N(CC(=O)NC(C)(C)C)C(=O)CS(=O)CC(=O)Nc2ccc3c(c2)OCO3)c1 (stereo not drawn) 0.013%
CC(=O)N1CCN(Cc2nc3cc(NC(=O)Cn4nc(C)c5ccccc5c4=O)ccc3n2C)CC1 1.58%
[O-][n+]1cccc2c(Br)cc(Br)c(O)c21 -3.88%
OC(COc1ccc2ccccc2c1Cl)CN1CCOCC1 (stereo not drawn) -1.1%
CCCCN(CC)CCNC(=O)CN(C)S(=O)(=O)c1ccc2c(c1)c(=O)n(C)c(=O)n2C -9.9%
Cc1ccc(C(=O)Nc2ccc(CC(=O)O)cc2)o1 -1.83%
CCCc1cc(Nc2ccccc2C)n2ncnc2n1 6.66%
N#Cc1c(SCC(=O)OCc2ccccc2)nsc1SCC(=O)OCc1ccccc1 -2.54%
Cc1cc(Cl)ccc1OCCCC(=O)N1CCOCC1 1.3%
CCN(CC)Cc1c(O)c(Cl)cc2c(C)cc(=O)oc12 -7.42%
O=S(=O)(c1ccc(-c2nnco2)cc1)N1CCCCC1 -4.33%
O=C(CSc1nnc2ccccn12)NNC(=O)c1ccc([N+](=O)[O-])cc1 -0.222%
O=C(c1ccc(N2CCOCC2)c([N+](=O)[O-])c1)N1CCN(Cc2ccccc2)CC1 -3.51%
O=C1CC(N2CCOCC2)=NN1c1ccc([N+](=O)[O-])cc1 -2.73%
c1cc(-c2ccoc2)n2ccnc2c1 -3.71%
CCN1C(=O)c2ccccc2S(=O)(=O)c2ccc(C(=O)NC(C)C)cc21 -0.906%
CC1CN(Cc2c(O)ccc3c(=O)c(-c4ccccc4Cl)coc23)CC(C)O1 (stereo not drawn) 0.635%
CCCCN1C(=O)C(=Nc2cccc3cnccc23)c2ccccc21 -3.19%
CN(C)CCNc1nc(-c2ccco2)c2c(c1C#N)CC(C)(C)OC2 -1.66%
COc1ccc(C2CC(c3ccc(Cl)cc3)=NN2C(C)=O)cc1 (stereo not drawn) -1.06%
Cc1ccnc(N2CCC(C(=O)NC3CCCCCC3)CC2)n1 -2.18%
NC(=O)c1[nH]cnc1N=NN(CCO)Cc1ccccc1 0.49%
CC(Oc1ccc(Cl)cc1Cl)C(=O)NC(Cc1ccccc1)C(=O)O (stereo not drawn) 4.79%
O=C(NCc1cccnc1)c1ccc2c(c1)OCO2 -4.15%
CS(=O)(=O)N(CC(=O)NCc1ccc2c(c1)OCO2)c1cccc(Cl)c1 0.858%
C=CCOc1ccc(NC(=O)C2CC(=O)N(C(C)C)C2)cc1 (stereo not drawn) -0.242%
Oc1cccc(C=NCc2ccccc2)c1 1.51%
Oc1ccc(NCc2cccc(OCc3ccc(F)cc3)c2)cc1 -5.89%
Cc1cccc(C(=O)NCC(=O)OCc2nnc(-c3ccccc3)o2)c1 0.7%
COc1ccccc1NC(=O)C(C)OC(=O)CCNS(=O)(=O)c1cccc(C(F)(F)F)c1 (stereo not drawn) 1.15%
O=C(NCc1ccco1)c1nc(-c2ccccc2)n(-c2ccccc2)n1 -2.2%
CCOc1cc(N2CCOCC2)c(OCC)cc1NC(C)C(=O)N1CCN(CC)CC1 (stereo not drawn) -1.64%
CCCC(=O)c1ccc(O)cc1O 0.614%
Cc1nc(COC(=O)c2cc(O)c3ccccc3c2O)cs1 -1.16%
COCCN1CC(=O)N2C(c3cccc(C)c3)c3[nH]c4ccccc4c3C[C@H]2C1=O (stereo partly drawn) -2.11%
COc1ccc(C2CC(=O)c3c(C)nc(N4CCN(c5ccccc5)CC4)nc3C2)cc1 (stereo not drawn) 0.827%
CCOCCCNC(=O)Cn1cc2c(n1)-c1c(oc(C(=O)N3CCCC3)c1C)CC2 0.254%
O=C(NC1CCCC1)c1cc(-c2ccc(Cl)cc2Cl)on1 -3.59%
CC1CN(C(=O)COC(=O)/C=C/c2ccccc2)CC(C)O1 (stereo not drawn) -1.51%
Cc1cccc(OCCn2c(=S)[nH]c3ccccc32)c1 -3.36%
